JMJD2A Tudor inh – inhibitors of human JMJD2A Tudor domain; O75164; AlphaScreen JMJD2A-Tudor / H3K4me3 peptide binding; Potency, µM (doses to about 114 µM), for inactives: at the top dose activity change, negative = inhibition, hits mostly inhibitors; 390,000 tested, 4.4% active; AID 504339; note: % is set by controls: 0 for no effect and ±100 for the full control effect; nearly all actives have a fitted effect of over 50% in size
Target sequence (O75164 whole entry, looked up, the tested form may be a part): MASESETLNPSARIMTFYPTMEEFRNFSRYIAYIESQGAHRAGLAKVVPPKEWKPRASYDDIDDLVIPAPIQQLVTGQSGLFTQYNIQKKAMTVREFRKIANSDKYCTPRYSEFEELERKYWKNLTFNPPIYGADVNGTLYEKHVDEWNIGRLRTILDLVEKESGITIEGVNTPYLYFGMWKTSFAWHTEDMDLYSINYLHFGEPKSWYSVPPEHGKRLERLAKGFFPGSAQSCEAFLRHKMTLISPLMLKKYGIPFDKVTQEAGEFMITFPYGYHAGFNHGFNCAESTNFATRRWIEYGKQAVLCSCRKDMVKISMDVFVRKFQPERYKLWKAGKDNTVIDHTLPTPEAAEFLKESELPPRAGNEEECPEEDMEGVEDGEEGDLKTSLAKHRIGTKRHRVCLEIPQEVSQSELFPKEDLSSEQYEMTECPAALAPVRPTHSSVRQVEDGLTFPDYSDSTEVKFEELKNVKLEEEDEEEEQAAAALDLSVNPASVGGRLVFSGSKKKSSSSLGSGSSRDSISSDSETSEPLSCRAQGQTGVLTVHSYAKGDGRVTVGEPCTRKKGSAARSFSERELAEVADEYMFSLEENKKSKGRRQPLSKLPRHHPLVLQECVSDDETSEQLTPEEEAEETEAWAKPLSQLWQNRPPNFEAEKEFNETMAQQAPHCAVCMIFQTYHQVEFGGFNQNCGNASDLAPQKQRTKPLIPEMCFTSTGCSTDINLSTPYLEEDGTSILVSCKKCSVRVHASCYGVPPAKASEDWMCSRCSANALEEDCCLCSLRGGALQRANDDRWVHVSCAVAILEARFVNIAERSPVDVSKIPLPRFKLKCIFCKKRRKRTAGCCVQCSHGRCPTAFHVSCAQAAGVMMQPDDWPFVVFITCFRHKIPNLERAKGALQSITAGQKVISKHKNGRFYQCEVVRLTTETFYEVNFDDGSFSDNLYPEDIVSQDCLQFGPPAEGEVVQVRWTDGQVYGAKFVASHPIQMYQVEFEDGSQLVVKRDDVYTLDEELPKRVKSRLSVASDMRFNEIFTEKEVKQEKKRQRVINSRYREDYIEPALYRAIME
L3MBTL1 inh – inhibitors of human L3MBTL1; Q9Y468; AlphaScreen L3MBTL1–H3K9me1 peptide binding; Potency, µM (highest dose often 57.1 µM), without a hit: top-dose activity, negative = inhibition, hits mostly inhibitors; 230,000 tested, 0.66% active; AID 485360; note: % is set by controls: 0 for no effect and ±100 for the full control effect; nearly all actives have a fitted effect of over 60% in size
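AlphaScreen assay: L3MBTL1 (50 nM final) was preincubated 30 min at room temperature with biotinylated H3(1-15)K9me1 peptide (75 nM final), then 30 min with library compounds; streptavidin donor and nickel chelate acceptor beads (10 ug/mL final) added, 30 min dark.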
G9a inh – G9a (human) methyltransferase inhibition. Q96KQ7. G9a H3K9 monomethylation, AlphaScreen, 2 h. Potency, µM (titrated, usually from 102 µM), for the others: at the top dose activity, negative = inhibition, most hits filed as inhibitors. 350,000 tested, 8.8% active. AID 504332; note: % is set by controls: 0 for no effect and ±100 for the full control effect; nearly all actives have a fitted effect of over 75% in size
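G9a (20 nM) was preincubated 15 min with compound, then reacted 2 h at room temperature with 500 nM biotin-H3K9 peptide and 20 µM SAM. Monomethyl-H3K9 detected by AlphaScreen using anti-H3K9me1 antibody.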
GLS inh – blocks human kidney-isoform glutaminase activity. O94925. GLS enzymatic activity, qHTS titration. Potency, µM (series often up to 45.5 µM), without a hit: at the top dose activity change, negative = inhibition, most hits filed as inhibitors. 410,000 tested, 0.21% active. AID 624170; note: % is set by controls: 0 for no effect and ±100 for the full control effect
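Read-out is an Amplex red fluorescence increase coupled through glutamate oxidase and HRP, measured before and after 30 min room-temperature incubation. hKGA is in 45 mM KH2PO4 (pH 8.2) with 0.02% Tween-20; glutamine added as 1mM solution.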
BAZ2B block – inhibitors of human BAZ2B bromodomain | Q9UIF8 | AlphaScreen BAZ2B-H3K14Ac peptide displacement | Potency, µM (highest dose often 114 µM), for inactives: at the highest dose activity change, negative = inhibition, most hits filed as inhibitors | 360,000 tested, 4.4% active | AID 504333; note: % is set by controls: 0 for no effect and ±100 for the full control effect; nearly all actives have a fitted effect of over 60% in size
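BAZ2B 50 nM plus b-H3(5-23)K14Ac 50 nM, PBS pH 7.4/0.01% Tween-20, 30 min RT; compound added (max 110 uM), 30 min RT; streptavidin donor/Ni-chelate acceptor beads 10 ug/mL final, 20 min dark; AlphaScreen read.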
HP1b chromo inh – inhibitors of HP1-beta chromodomain binding to methylated histone tails | P83916 | 390,000 tested, 0.56% active | AlphaScreen HP1-beta / biotin-H3K9me3 peptide binding | AID 540317 | Potency, µM (series often up to 114 µM), inactives show top-dose activity change, negative = inhibition, hits mostly inhibitors; note: nearly all actives have a fitted effect of over 70% in size
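Compound inhibition of the preformed complex between 50 nM HP1-beta and 50 nM biotinylated H3K9me3 peptide was read by AlphaScreen. Buffer was PBS pH 7.4 with 0.01% Tween-20. Incubations ran 30 min at room temperature, with 10 ug/mL donor/acceptor beads.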
* hit, by the source's call; ? = inconclusive; . = no result shown; ! = not active in a repeat; [ ] = remark or other dose. A selection: hits, their analogues and other compounds. The true share with any hit is near 10%. Calls come from the whole dose curve; as a rule, active = well fitted curve in the direction sought with a large enough effect; inconclusive = small, poorly fitted or top-dose-only effect, or another doubt; inactive = no such curve, though single readings can be large; an effect the other way counts as inactive or inconclusive. Potency is the fitted concentration of half-maximal effect.

SMILES	JMJD2A Tudor inh	L3MBTL1 inh	G9a inh	GLS inh	BAZ2B block	HP1b chromo inh
Cc1ccc(-c2csc(NS(=O)(=O)c3cccc(F)c3)n2)o1	56µM*	28µM*	.	?	.	-32%
Cc1sc2nc(C3CC3)nc(N3CCN(C(=O)c4ccc(Cl)cc4)CC3)c2c1C	45µM*	.	45µM*	-6%	?	16%
C#CCn1cc(/C=N/NC(=O)c2cc3ccccc3o2)c2ccccc21	-10%	1%	12%[59 µM]	9%	-3%	29%
Cc1nc2ccc(NC(=O)NCCO)cc2s1	-11%	.	9%[59 µM]	-8%	-2%	7%
CCn1c(SCC(=O)Nc2sc3c(c2C#N)CCC(C(C)(C)C)C3)nnc1-c1ccco1 (stereo unspecified)	-21%	-9%	-33%	10%	2%	8%
COC(=O)c1ccc(Cl)cc1NC(=O)N1CC=C(c2c[nH]c3ccccc23)CC1	-30%	.	-39%[59 µM]	-28%	?	2%
O=[N+]([O-])c1cnc(Sc2ccncn2)s1	-22%	6%	10µM*	26%	-20%	-2%
O=C1SCCC1NS(=O)(=O)c1ccccc1[N+](=O)[O-] (stereo unspecified)	-14%	7%	45µM*	6%	-16%	12%
CCC(=O)NCc1ccc2[nH]c(C)cc2c1	-18%	0%	35µM*	14%	-16%	32%
Cc1ccc(Cn2c(=O)n(CCCCC(=O)NCCc3ccc(Cl)cc3)c(=O)c3ccccc32)cc1	-5%	.	-3%[59 µM]	-2%	-2%	23%
O=C(CN1C(=O)NC2(CCc3ccccc32)C1=O)NCC(=O)Nc1ccc(F)cc1 (stereo unspecified)	9%	1%	18%[59 µM]	0%	-5%	33%
c1coc(-c2nnc(NC3=NCCC3)o2)c1	-14%	0%[11.4 µM]	6%[12.7 µM]	8%	-1%	28%
CC(=O)/C(C[N+]1(C)CCCCC1)=N\O	35µM*	11%	?	6%	?	-32%
Cc1ccc(NC(=O)CCC(=O)N2Cc3ccccc3Oc3ncccc32)cc1	2%	.	4%[59 µM]	-8%	13%[57.1 µM]	19%
O=C(NCCc1ccccc1)c1ccc(NCC2CCCO2)c([N+](=O)[O-])c1 (stereo unspecified)	-22%	.	-2%[59 µM]	-9%	?	-1%
CCCc1nnc(NC(=O)CS(=O)(=O)c2ccc(C)cc2)s1	2%	.	-8%	-13%	7%	24%
CCC(C(=O)O)N1C(=O)/C(=C/c2cccn2C)SC1=S (stereo unspecified)	-34%	-4%	?	9%	?	-3%
COc1ccc(-c2noc(CSc3nnc(C)n3-c3ccc(C)cc3)n2)cc1	-13%	.	-10%[59 µM]	2%	-12%	14%
Cc1ccc(C(=O)N2NC(c3ccc(F)cc3)C3C(=O)N(c4ccc(C)c(C)c4)C(=O)C32)cc1 (stereo unspecified)	-19%	?	56µM*	11%	-9%	43%
COc1ccccc1C1Nc2c(sc3nc(C)cc(C)c23)C(=O)N1c1ccccc1 (stereo unspecified)	-12%	.	13%[59 µM]	1%	15%	41%
Nc1nc(O)c(Sc2ccccc2[N+](=O)[O-])c(=O)[nH]1	-4%	.	40µM*	-11%	-5%	26%
CCOC(=O)c1ccc(NC(=O)Cn2nc3c4ccccc4n(Cc4cccc(F)c4)cc-3c2=O)cc1	1%	.	7%[59 µM]	-1%	-3%	37%
CCN(C(=O)c1cc2c(=O)oc3ccccc3c2s1)c1ccc(C)c(C)c1	-5%	.	7%[59 µM]	-2%	-7%	31%
COc1ccccc1C(CNC(=O)c1ccc(-c2ccccc2Cl)o1)N1CCCC1 (stereo unspecified)	?	-1%	14%[0.501 µM]	12%	-36%	2%
CC(C)(c1ccccc1)c1ccc(OCCCN2CCNCC2)cc1	1.1µM*	-21%	16µM*	?	20µM*	?
SMILES	JMJD2A Tudor inh	L3MBTL1 inh	G9a inh	GLS inh	BAZ2B block	HP1b chromo inh
CSc1ccccc1NC(=O)C1=CC(c2ccc3c(c2)OCO3)=NS(=O)(=O)N1C	-12%	.	-29%[59 µM]	18%	-3%	23%
C=CCn1c(SCC(=O)NCCC2=CCCCC2)nc2ccc(Cl)cc2c1=O	28µM*	3%	3%[59 µM]	13%	-2%	?
CC(C)c1ccc(-c2noc(SCC(=O)N3CCCCC3)n2)cc1	52%	.	26%[59 µM]	-3%	56%	87%
COc1ccc(CCC(=O)N2CCN(S(=O)(=O)c3cccs3)CC2)cc1	-17%	-2%	45µM*	-1%	2%	14%
Cc1cc([N+](=O)[O-])cc2c1NC(c1ccccn1)C1CC=CC21 (stereo unspecified)	50µM*	-2%	-1%	3%	-23%	-8%
NNc1nncc2ccccc12	.	.	7.9µM*!	1%[20 µM]	.	.
CCOc1ccc(CCNC(=O)CCCc2nnc3n(C)c(=O)c4sccc4n23)cc1OCC	-17%	.	2%[59 µM]	-1%	3%	16%
CN(C)CC1CC/C(=C\c2ccc(O)cc2)C1=O (stereo unspecified)	89µM*	.	.	3%	.	?
COc1ccccc1C(=O)NCc1ccccc1	-15%	3%	6%[59 µM]	-6%	7%	39%
CCOC(=O)c1ccc(NC(=O)C2CCCN(c3ncnc4onc(C)c34)C2)cc1 (stereo unspecified)	-3%	.	2%[59 µM]	9%	8%[57.1 µM]	8%
COCCNC(=S)N1CCN(Cc2ccc3c(c2)OCO3)CC1	-14%	1%	3%	5%	0%	34%
CN(C(=O)COc1ccccc1)c1nnc(C23CC4CC(CC(C4)C2)C3)s1	-4%	14%	14µM*	-3%	0%	31%
Cc1cccc(OCC(=O)Nc2ccc3c(c2)nc(CCN2CCCCC2)n3C)c1	-23%	.	-7%	8%	-7%	13%[57 µM]
COc1ccc(NC(=O)/C(C#N)=C\c2ccc(-c3cc(C(=O)O)ccc3C)o2)cc1	?	?	25µM*	?	56µM*	-14%
CCc1ccc2c(c1)c(=O)c(C(=O)c1ccc(C)cc1)cn2CC(=O)Nc1ccc2c(c1)OCCO2	-9%	.	8%[59 µM]	2%	-18%	40%
Cc1nc(C(C)NC(=O)c2ccc(OC3CCN(Cc4ccccn4)CC3)cc2)c(C)s1 (stereo unspecified)	-34%	.	7%	-1%	79µM*	59%
CCCCCCn1c(-c2cccs2)n[nH]c1=S	28µM*	-13%	5.6µM*	2%	-23%	-15%
O=C(CSc1nnnn1Cc1ccccc1)N1CCN(c2ccccc2)CC1	89µM*	-2%	45µM*	16%	-8%	2%
O=C(c1ccc(-c2ccc([N+](=O)[O-])cc2)o1)N1CCCC(C(F)(F)F)C1 (stereo unspecified)	?	-16%	14µM*	-8%	?	?
CC1(C)CC(=O)C=C(Nc2ccccc2N)C1	11%[57.1 µM]	-1%	?	-14%	?	64%
O=c1c2[nH]c3ccc(Br)cc3c2ncn1Cc1ccncc1	-8%	47%	.	-17%	-1%	24%
